Assay results published in PubChem BioAssay AID588382 (National Center for Advancing Translational Sciences (NCATS), 2011).
“And” between values parts separate entries of the source, which are not always exact repeats. Equal entries are not always repeated. Hit rate of the full screen: of about 1,300 compounds, about 150 (12%) were called active. Inconclusive results (about 30%) are left out. The sample holds actives, similar compounds and a random draw of the others, so the mix is not that of the screen. A number with no mark means an inactive call. Calls come from the whole dose curve; as a rule, active = well fitted cell-killing curve with a large enough effect; inconclusive = small, poorly fitted or top-dose-only effect, or effect the other way; inactive = flat fitted curve, though single readings scatter.

Assay: qHTS of small molecules that selectively kill Giardia lamblia: Hit Validation in HepG2 cytotox;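 note: compound exposure lasted overnight at 37 deg C; nearly all actives have a fitted effect of over 55% in size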;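 for activity change, negative = cytotoxicity: viability measured as cellular ATP by ATPLite luminescence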
Settings: cell viability; Potency: HepG2 cytotoxicity; series mostly up to 38.3 µM; activity change, negative = cytotoxicity: at the top concentration
Excerpt: Giardia lamblia is a human pathogen afflicting impoverished nations, and the most common cause of outbreaks of diarrhea in the United States. Giardia has been classified by the CDC as a category B bioterrorism organism. The favored anti giardiasis drugs in the US are metronidazole or tinidazole, compounds that have undesirable side effects. Moreover, increasing resistance to drug regimes and recurrence are a concern. It is thus clear that alternative drug treatments are needed.
In a collaboration between the University of Maryland, College Park and the NIH Chemical Genomics Center, a bioluminescence Giardia viability assay based on the trophozoites' ATP content was developed. This assay is suitable for high throughput screening, and miniaturized the assay for compound screening in 1536-well plates. The goal of the project is to screen the Molecular Libraries Small Molecule Repository (MLSMR) for compounds that selectively kill Giardia trophozoites. This counterscreen looks at the toxicity of the compounds against the human HepG2 cell line.
NIH Chemical Genomics Center [NCGC]
NIH Molecular Libraries Probe Centers Network [MLPCN]
Assay Submitter (PI): Osnat Herzberg, University of Maryland, College Park, MD.
4 uL of HepG2 cells ae dispensed into white 1536-well plates. They are incubated overnight at 37 deg C and then 23 nL of compounds are transferred to the wells with a pintool. Plates are incubated overnight at 37 deg C. 2 uL of ATPLite is added and the plates are incubated for 15 min at room temperature before they are read on the ViewLux for luminiescence.
% is set by controls: 0 for no effect and ±100 for the full control effect; potency is the fitted concentration of half-maximal effect.

Compound | activity change, negative = cytotoxicity | Potency
O=C(c1ccco1)N1CCN(c2c([N+](=O)[O-])nn(-c3cccc(Cl)c3)[n+]2[O-])CC1 | 20.3% | 
Cc1ccc(C(=O)c2c3ccc([N+](=O)[O-])cc3[n+]([O-])n2CCC(N)=O)cc1 | 19% | 
O=[N+]([O-])c1cccc(-n2nnnc2CNCc2ccccc2)c1 | 4.65% | 
O=[N+]([O-])c1cc(S(=O)(=O)N2CCCC2)ccc1N/N=C/c1ccncc1 | 6.25% | 
Cc1onc(NC(=O)c2ccc([N+](=O)[O-])o2)c1Br | -10.9% | 
Cc1cnc(N=Nc2ccccc2)[nH]1 | 9.01% | 
O=C(Nc1nnc(C23CC4CC(CC(C4)C2)C3)s1)c1ccco1 | -19.1% | 
O=C(N/N=C/c1ccc([N+](=O)[O-])o1)c1cc(-c2ccc(-c3ccccc3)cc2)nc2ccccc12 |  | 2.61 µM (active)
NC(=O)c1c(NC(=O)CCCn2cnc([N+](=O)[O-])n2)sc2c1CCCC2 | -2.71% | 
CC1(C)Oc2cc3oc(-c4cc(O)cc(O)c4)cc3cc2CC1O (centres undefined) |  | 5.85 µM (active)
Cc1cc(N/N=C/c2ccc([N+](=O)[O-])o2)nc2ccccc12 | -6.07% | 
COc1ccc(-n2nc([N+](=O)[O-])c(=NCc3ccc4c(c3)OCO4)n2O)cc1 | 12.6% | 
CCOc1ccc(-c2cc(C(=O)N3CCN(c4ccccn4)CC3)c3ccccc3n2)cc1 |  | 1.65 µM (active) and 414 nM (active)
O=C(NCc1ccco1)c1ccc([N+](=O)[O-])o1 | 0.173% | 
CCN1/C(=C\c2ccc3ccccc3[n+]2CC)Sc2cc(C)ccc21 |  | 4.65 µM (active)
O=C(c1ccc([N+](=O)[O-])o1)N1CCc2ccccc21 | 7.1% | 
Cc1cc(N2CCN(C)CC2)nc2ccc(NC(=S)N3CCN(c4ccc(F)cc4)CC3)cc12 |  | 20.7 µM (active)
O=C1N=C(N2CCCCC2)S/C1=C\c1ccc(Br)cc1 | -4.96% | 
COc1ccc2c3n([n+]([O-])c2c1)CCN=C3c1ccc(Cl)cc1 | 20.6% | 
O=C(Nc1ccc2c(c1)nc1n2CCSC1)c1ccco1 |  | 2.33 µM (active)
Cc1c[n+]([O-])ccc1[N+](=O)[O-] | 1.35% | 
O=C(Nc1cccc(S(=O)(=O)N2CCCCC2)c1)c1ccc([N+](=O)[O-])o1 |  | 11.7 µM (active)
CC1CCN(c2ccc(-c3ccc(NC(=O)C(F)(F)F)cc3)nn2)CC1 |  | 4.14 µM (active)
Cc1oc2cc(O)ccc2c(=O)c1Oc1ccccc1Br | 18.1% | 
O=C(N/N=C/c1ccc([N+](=O)[O-])o1)c1cn2ccc3ccccc3c2n1 | -5.23% | 

Compound | activity change, negative = cytotoxicity | Potency
O=C(COc1cccnc1[N+](=O)[O-])NCc1ccco1 | 10.7% | 
COc1ccc(CNC(=O)COc2cccnc2[N+](=O)[O-])cc1OC | 6.39% | 
COc1cc(/C=C2\SC(=O)N(Cc3ccc(Cl)cc3)C2=O)cc([N+](=O)[O-])c1O | -0.415% | 
O=[N+]([O-])c1ccc(/C=C/c2ccnc3ccccc23)c([N+](=O)[O-])c1 | 23.8% | 
O=[N+]([O-])c1nn(-c2ccccc2)[n+]([O-])c1N1CCN(c2ccccc2F)CC1 | 8.55% | 
Cc1ccc(-c2nnc(NC(=O)c3ccc([N+](=O)[O-])o3)o2)c(C)c1 | -10.4% | 
Cc1cc(C)n(S(=O)(=O)c2ccccc2[N+](=O)[O-])n1 | -7.32% | 
CCOn1c(=O)c(-c2cccc([N+](=O)[O-])c2)[n+]([O-])c2ccccc21 | 1.56% | 
O=C(Nc1ccc(N2CCCC2)c(Cl)c1)c1ccc([N+](=O)[O-])o1 |  | 7.36 µM (active)
Cc1cc(C)cc(N=c2c([N+](=O)[O-])nn(-c3cccc(Cl)c3)n2O)c1 | 17.1% | 
Cc1cnc([N+](=O)[O-])n1CCOC(=O)NC(=O)c1ccc(F)cc1 | -4.24% | 
CN(C)c1ccc(C2Nc3cccc4cccc(c34)N2)cc1 | -11.1% | 
CCN(CCCNC(=O)c1nn(C)c2c1CS(=O)(=O)c1ccccc1-2)Cc1ccccc1 | 8.51% | 
CCn1cnc2c([N+](=O)[O-])c(NS(=O)(=O)c3ccc(C)cc3)ccc21 | -5.57% | 
Cc1ccc([C@H]2C(C(=O)O)=CC[C@@H](c3cccc(Cl)c3)N2S(=O)(=O)c2ccc(C)cc2)cc1 | 20.3% | 
Cc1ccc(OCC(=O)c2cc(C)n(-c3ccccc3)c2C)c([N+](=O)[O-])n1 | 0.398% | 
O=C(N/N=C/c1ccc([N+](=O)[O-])o1)c1cn(-c2ccccc2)nc1-c1ccc(F)cc1 | 8.98% | 
O=C(Nc1ccc(-c2nc3ncccc3o2)cc1)c1ccc([N+](=O)[O-])o1 |  | 4.65 µM (active)
COC(=O)c1ccc2cc(OC)cc([N+](=O)[O-])c2n1 | 11.5% | 
COC1C(OC(=O)/C=C/C=C/C=C/C=C/C(=O)O)CCC2(CO2)C1C1(C)OC1CC=C(C)C (centres undefined) (tested in a mixture with another compound) | 21.4% | 
O=[N+]([O-])c1nn(-c2ccc3c(c2)OCCO3)n(O)c1=NC1CCN(Cc2ccccc2)CC1 | -1.51% | 
COc1cc(/C=C/c2ccc3cccc(OC)c3n2)c(OC(C)=O)c([N+](=O)[O-])c1 | -5.84% | 
Cc1c(Cl)cccc1N=c1c([N+](=O)[O-])nn(-c2ccccc2)n1O | 11.6% | 
Cc1ccc(S(=O)(=O)N2[C@@H](c3ccc(F)cc3)C(C(=O)O)=CC[C@H]2c2cccc(C)c2)cc1 | 7.11% | 
